SSB-PriA inh: inhibitors of Klebsiella pneumoniae PriA binding to SSB C-terminal tail, primary screen, biochemical, AlphaScreen. PriA–SSB C-terminal tail interaction (Klebsiella pneumoniae). AlphaScreen SSBct-PriA binding, biotinylated peptide. inhibition, % at 33 µM. 430,000 compounds, 0.6% hits. AID 1272365, 2023; in the data active means inhibition mostly above about 37%, no sharp cut-off; inactive means mostly below about 20%;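 further: plate controls were negative control peptide for no effect and reference peptide for full effect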
MazF activator: activators of E. coli MazEF toxin-antitoxin RNase, primary screen, biochemical, fluorescence, uHTS; Endoribonuclease toxin MazF (Escherichia coli (strain K12)), P0AE70; FAM/BHQ RNA-DNA oligo cleavage fluorescence, 5 h; activation, % at 20 µM; 350,000 compounds, 0.32% hits; AID 504720, 2011; in the data active means activation above about 50%
Target sequence (P0AE70 whole entry, looked up): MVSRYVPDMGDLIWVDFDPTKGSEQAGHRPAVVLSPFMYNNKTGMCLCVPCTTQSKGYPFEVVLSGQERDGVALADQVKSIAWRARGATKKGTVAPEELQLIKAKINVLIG
PrP UTR inh: inhibition of PrP 5' UTR reporter expression. cell-based PrP 5' UTR mRNA reporter, plate reader. inhibition, % (test concentration not listed). 340,000 compounds, 0.35% hits. AID 488862, 2010; in the data active means inhibition above about 52%; further: 0 = median of the neutral control wells
PfHsp40 yeast: rescue of yeast from PfHsp40 toxicity, primary screen, S. cerevisiae, ATP luminescence; 340,000 compounds, 0.68% hits; AID 504582, 2011; growth rescue, % at 12.5 µM; S. cerevisiae expressing PfHsp40, growth rescue; in the data active means growth rescue above about 28%, passing the limit was not always enough; inconclusive means no clear call, values can overlap the other calls;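 further: yeast W303a lacking pdr1 and pdr3 grown in galactose medium; growth measured after three days at 30 °C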
PrPC surface inh: inhibitors of human cell surface prion protein PrPC, primary screen, cell-based, TR-FRET; Major prion protein (Homo sapiens), P04156; TR-FRET read-out; inhibition, % at 13.8 µM; 370,000 compounds, 0.43% hits; in the data active means inhibition above about 24%; further: 0% = median of the test wells and 100% = reference compound wells
Starred values were filed as active, the others as inactive; i = inactive; ? = inconclusive; · = not tested or not shown. Compounds with a hit are over-represented: about 1.8% of the library has one in this group of screens.

SMILES | SSB-PriA inh | MazF activator | PrP UTR inh | PfHsp40 yeast | PrPC surface inh
COc1ccc(O)c(C=Nc2sc(C)c(C)c2C#N)c1 | -4.8 | · | · | · | ·
Oc1ccc(CN2CCC(Cc3ccccc3)CC2)c2cccnc12 | 62.1* | -1.1 | · | · | 0.3
COC(=O)c1cc(CNC(=O)c2ccccc2Cl)ccc1OC | -8.9 | 9.6 | 1.9 | 47.3* | -6.2
O=C(Nc1ccccc1)c1ccc(Br)c(S(=O)(=O)Nc2ccccn2)c1 | -1.5 | 1.7 | -15.6 | 47.6* | 8.8
Brc1ccc(CN2CC(c3nc(-c4ncccn4)no3)C2)s1 | -11.0 | · | · | · | ·
CCCN1CCCc2cc(CCNC(=O)CC(C)(C)C)ccc21 | 58.0* | · | · | · | ·
O=C(CSc1cccc(C(F)(F)F)c1)Nc1cc(S(=O)(=O)N2CCCC2)ccc1Cl | -6.9 | 8.0 | -31.5 | -0.1 | 6.0
O=C(Nc1nc(-c2cccs2)cs1)C1CCCCN1S(=O)(=O)c1cccs1 (stereo not given) | 5.0 | · | · | · | ·
Cc1ccc(CNC(=O)c2ccc3c(=O)c(O)c(-c4ccc(C)cc4)[nH]c3c2)cc1 | 18.5 | 17.4 | 36.9 | 164.4* | -2.6
Cc1ccc2[nH]c3c(N4CCN(Cc5ccccc5)CC4)ncnc3c2c1 | 21.9 | 2.5 | 9.8 | -1.0 | 29.3*
CN1CCN(c2oc(-c3ccccc3)nc2S(=O)(=O)c2ccc(Br)cc2)CC1 | 39.1* | 6.5 | -12.2 | -0.8 | ·
N#Cc1c(/N=C/c2cc3ccccc3s2)sc2c1CCC2 | · | 23.4 | -119.0 | 0.3 | 3.6
O=c1[nH]c(=O)n([C@H]2C[C@H](O)[C@@H](CO)O2)cc1I | -2.7 | 0.8 | -35.3 | 75.9* | -4.9
Cc1ccccc1C(=O)NC(=S)Nc1ccccc1N1CCCC1 | 39.3* | 4.3 | -13.2 | 7.8 | 7.9
CC(C)NC(=S)NC(=O)c1ccc(-c2ccccc2)cc1 | 0.1 | -12.0 | -22.2 | 59.5* | 8.4
O=[N+]([O-])c1ccc(N2CCCC2)c2ncccc12 | -6.3 | 101.4* | -15.3 | 1.8 | -3.2
Nc1nc(-c2ccccn2)nc(N)c1Cc1ccc(Cl)cc1Cl | 53.9* | -7.6 | -56.0 | 1.4 | 11.7
CC(=O)/C(N=Nc1cc(C)ccc1O)=C(\C)O | · | 104.8* | -19.8 | 0.4 | 6.1
CCN(CC)C(=O)C1CC(=O)N(c2ccc(F)c(Cl)c2)C1 (stereo not given) | -22.0 | 2.0 | -19.2 | 40.0* | 0.8
O=C1Nc2ccccc2S/C1=C/Nc1cccc(Cl)c1 | -7.8 | 58.7* | -70.7 | -0.2 | 7.2
CCCC(=O)N1CC(=O)Nc2ccc(Br)cc2C1c1ccc(F)cc1 (stereo not given) | -5.9 | -1.7 | 1.6 | 1.7 | -2.7
O=C(Nc1ccc(Cl)cc1)N(CCCN1CCOCC1)Cc1cccs1 | -15.8 | -0.5 | -21.6 | 0.0 | -1.5
CNS(=O)(=O)c1cccc(C(=O)NCC(c2cccs2)N2CCOCC2)c1 (stereo not given) | -23.0 | 1.4 | -8.7 | -0.2 | -4.2
O=C(NCc1ccccn1)C1CCC(=O)N1C1CCCCC1 (stereo not given) | 104.2* | -6.0 | -4.3 | 1.6 | -0.3
O=C(COc1ccc(Cl)cc1)N1CCC(Cc2n[nH]c(=O)n2-c2ccccc2F)CC1 | -21.0 | · | · | · | ·
SMILES | SSB-PriA inh | MazF activator | PrP UTR inh | PfHsp40 yeast | PrPC surface inh
CSCC[C@H](NC(=O)OC(C)(C)C)C(=O)N/N=C/c1c(C)[nH]c(=O)[nH]c1=O | · | 12.5 | -4.8 | -1.3 | -10.4
COc1ccc2nc3ccccc3nc2c1N | 48.1* | 16.4 | -62.2 | 0.0 | -37.0
c1cnc2ncc3sccc3c2c1 | -11.1 | -0.1 | -49.1 | -0.1 | 1.0
CC(=O)N1CC(=O)Nc2ccc(Br)cc2C1c1ccc(F)cc1 (stereo not given) | -20.5 | 10.6 | -6.0 | 84.6* | -3.4
CCc1ccc(Nc2n[n+](-c3ccccc3)c(-c3c(Cl)cccc3Cl)s2)cc1 | 65.6* | 2.5 | -12.2 | -0.8 | 11.6
Brc1ccc2c(c1)C(c1cccnc1)=NNC(c1cccs1)=N2 | 52.8* | -7.2 | -10.7 | -0.5 | -3.6
N=c1n(CC(=O)c2ccc([N+](=O)[O-])cc2)c2ccccc2n1Cc1ccccc1 | 0.2 | 328.6* | -16.9 | -0.7 | -1.5
COc1ccc(NC(=O)CSc2nnc(-c3ccccn3)n2N)cc1 | 58.7* | -2.9 | -28.0 | 0.8 | -0.9
CCOc1ccc(NC(=O)CSc2nnc(-c3ccccn3)n2C)cc1 | -9.6 | 3.2 | -31.9 | -1.3 | 4.0
O=C(Nc1nnc(Cc2cccs2)o1)c1ccc(S(=O)(=O)N2CCOCC2)cc1 | 79.0* | · | · | · | ·
O=C(COc1ccccc1)Nc1nnc(S(=O)(=O)N2CCCCC2)s1 | -14.9 | -9.4 | -19.9 | 0.8 | -0.2
CC(CNC(=O)C1CCCCC1)NC(=O)C1CCCCC1 (stereo not given) | -13.2 | -2.5 | 0.7 | 80.4* | -7.2
CN1CCCc2cc(CCNC(=O)NCc3ccccc3)ccc21 | 29.0 | · | · | · | ·
CCc1cn(C2CC(O)C(CO)O2)c(=O)[nH]c1=O (stereo not given) | 2.5 | 0.9 | -10.8 | -0.9 | 9.4
CCOc1cc(N2CCOCC2)c(OCC)cc1NC(=O)COC(=O)c1ccc([N+](=O)[O-])o1 | 4.6 | 4.1 | -23.1 | 81.7* | -18.5
CC(=O)Nc1ccc(N=Cc2nc(-c3ccc(C)cc3)oc2O)cc1 | 8.4 | 245.1* | -15.1 | 1.4 | -2.3
FC(F)Sc1ccc(NC(=S)NCc2ccccc2)cc1 | -36.4 | 4.8 | -34.6 | 22.4 | 2.9
N=C(N)Sc1c(-c2ccccc2)[nH]c2ccccc12 | 37.0* | · | · | · | ·
O=S(=O)(c1ccc(Cl)cc1)c1nc(-c2cccs2)oc1N1CCOCC1 | 44.0* | · | · | · | ·
Cc1ccccc1Oc1ccc(S(=O)(=O)NCc2ccccn2)cc1 | 4.0 | · | · | · | ·
O=C(Nc1nnc(Cc2cccs2)o1)c1ccccc1Cl | 3.0 | · | · | · | ·
CCc1ccc([C@@H]2CC=C(C(=O)O)[C@H](c3cccc(Cl)c3)N2S(=O)(=O)c2ccc(C)cc2)cc1 | -10.3 | -1.9 | -20.3 | 155.9* | 10.4
COC1(C)CC2C(CC1OC(=O)c1cc([N+](=O)[O-])cc([N+](=O)[O-])c1)C2(C)C (stereo not given) | 73.8* | -8.1 | -31.9 | -2.8 | -5.2
O=C(NCCCn1ccnc1)C(=O)NCc1ccccc1Cl | 85.0* | · | · | · | ·
COc1ccc(S(=O)(=O)Nc2ccc(Cc3ccncc3)cc2)cc1OC | 4.8 | -28.2 | 3.9 | 0.5 | 10.6
SMILES | SSB-PriA inh | MazF activator | PrP UTR inh | PfHsp40 yeast | PrPC surface inh
CC1(C)Oc2ccc(NC(=O)C3COc4ccccc4O3)cc2O1 (stereo not given) | -5.8 | 0.2 | -45.1 | 40.7* | -5.1
CCOC(=O)c1ccc2c(c1)n(CC)c(/C=C/N(C)c1ccccc1)[n+]2CC | -7.2 | 11.6 | -24.6 | -0.5 | -1.7
Oc1c(CN2CCCCC2)ccc2cccnc12 | -7.0 | 3.7 | 19.8 | 46.7* | 5.5
O=S(=O)(c1cccc2nonc12)N1CCN(c2ccccc2F)CC1 | -9.3 | 2.7 | -6.8 | 1.3 | -7.8
O=C(CSCc1cccc(CSCC(=O)Nc2ccccc2)n1)Nc1ccccc1 | 9.4 | 6.3 | -3.5 | 0.0 | -0.3
Cn1cc(Cl)c(C(=O)N/N=C/c2ccc3c4c(cccc24)CC3)n1 | · | 67.6* | 23.7 | 1.0 | ·
O=[N+]([O-])c1ccc(Cl)c(S(=O)(=O)NCCOc2ccc3c(c2)OCO3)c1 | 31.0 | · | · | · | ·

Screening data deposited in PubChem by several laboratories.
